The results in this text go back to article PMC5540273 (PLoS ONE, 2017).

Settings in all cases: concentration: 1 μM, replicates: in singlicate; n = 1
In assay [1] the test system is ZAK.
Assay [2] concerns ZAP70.
In assay [3] the test system is T1, p38-alpha.
T1 construct: gene MAPK14

Assay [4] relates to T2, p38-beta.
T2 construct: gene MAPK11

Assay [5] relates to p38-delta.
The test system of assay [6] is T3, p38-gamma.
T3 construct: gene MAPK12
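Further: KINOMEscan kinase panel screen.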

`Cn1cc(-c2[nH]c3cc(NC(=O)[C@H](N)C4CCCCC4)cc4c3c2C=NNC4=O)cn1`: the “%Inh” value in assay [1] worked out at 0%; in assay [2], 17%; in assay [3], 0%; in assay [4], 0%; in assay [5] it was 0%; in assay [6] it was 7%.

As for `CC(=O)N1CCN(c2ccc(Nc3nccc(-c4sc(C(C)C)nc4-c4cccc(NS(=O)(=O)c5cccc(Cl)c5)c4)n3)cn2)CC1` [GSK1660437], the “%Inh” value in assay [1] was 96.7%; in assay [2], 0%; in assay [3], 32%; in assay [4], 0%; in assay [5] it was 0%; in assay [6], 11%.

Turning to `COc1cccc(-c2ccc3c(NC(=O)C4CC4)n[nH]c3n2)c1` [SB-710903], the “%Inh” value in assay [1] was 0%; in assay [2], 48%; in assay [3], 23%; in assay [4] it was 0%; in assay [5], 40%; in assay [6], 0%.

Consider `Cc1ccc(F)c(C(=O)Nc2cccc(-c3nn4ccccc4c3-c3ccnc(Nc4cccc(F)c4)n3)c2)c1F` [GSK361061], for which the “%Inh” value in assay [1] is 89%; in assay [2], 0%; in assay [3], 29%; in assay [4] it was 76%; in assay [5], 0%; in assay [6], 12%.

With `COc1cc2c(cc1OCCN1CCNCC1)ncc1c3ccc(C#N)cc3[nH]c21`, the “%Inh” value in assay [1] was determined as 8%; in assay [2] it was 28%; in assay [3], 9%; in assay [4], 3%; in assay [5], 0%; in assay [6] it was 30%.

Regarding `Cc1ccc(C(=O)Nc2ccc(Nc3ccnc4cc(-c5nccs5)ccc34)cc2O)cc1.Cl` [GW494702], the “%Inh” value is 63% in assay [1]; 33% in assay [2]; 0% in assay [3]; 0% in assay [4]; 21% in assay [5]; 19% in assay [6].

As to `CCS(=O)(=O)c1ccc(OC)c(Nc2nccc(-c3c(-c4cccc(NC(=O)c5c(F)cccc5F)c4)nn4ncccc34)n2)c1` [GSK326180], the “%Inh” value in assay [1] is recorded as 28%; in assay [2], 46%; in assay [3], 99.9%; in assay [4] it was 99.6%; in assay [5], 47%; in assay [6] it was 0%.

With `Cl.NC(=O)c1cccc(Nc2nccc(Nc3ccc(Oc4c(Cl)cccc4Cl)c(Cl)c3)n2)c1` [GW659009], the “%Inh” value in assay [1] is recorded as 10%; in assay [2], 0%; in assay [3], 0%; in assay [4], 100%; in assay [5], 0%; in assay [6] it was 0%.

Turning to `CC(=O)Nc1nc2cnc(Nc3cc(NC(=O)c4cccc(C5(C#N)CC5)c4Cl)ccc3C)nc2s1`, the “%Inh” value in assay [1] was determined as 17%; in assay [2] it was 0%; in assay [3] it was 86%; in assay [4] it was 19%; in assay [5] it was 17%; in assay [6], 0%.

On to `Cc1ccc(C(=O)N2CC[C@@H](O)C2)cc1-n1c(C)cc(OCc2ccc(F)cc2F)c(Br)c1=O`, for which the “%Inh” value in assay [1] was found to be 0%; in assay [2], 0%; in assay [3], 100%; in assay [4], 95.4%; in assay [5], 7%; in assay [6], 5%.

Consider `Cc1ccc(C)c(NC(=O)NC2CCN(c3ccnc(Nc4ccc(F)cc4)n3)C2)c1` (stereo not drawn) [GSK1379720], for which the “%Inh” value in assay [1] is 15%; in assay [2], 0%; in assay [3], 11%; in assay [4] it was 0%; in assay [5], 45%; in assay [6], 16%.

For the molecule `O=C(Nc1cccc(Oc2ccc3nc(NC(=O)C4CC4)cn3n2)c1)c1ccccc1C(F)(F)F`, the “%Inh” value turned out to be 25% in assay [1]; 0% in assay [2]; 9% in assay [3]; 15% in assay [4]; 17% in assay [5]; 42% in assay [6].

Turning to `NCCCC(NC(=O)c1cc(Br)c(-c2ccnc3[nH]ccc23)s1)c1ccccc1.O=C(O)C(F)(F)F.O=C(O)C(F)(F)F` (stereo not drawn) [GSK1287544], the “%Inh” value in assay [1] worked out at 59%; in assay [2], 0%; in assay [3], 0%; in assay [4], 0%; in assay [5], 0%; in assay [6], 10%.

As to `CN(C)Cc1ccc(-c2ccc3c(Nc4ccc(Oc5ccccn5)cc4)ccnc3c2)o1` [GW567148], the “%Inh” value in assay [1] worked out at 65%; in assay [2], 0%; in assay [3] it was 0%; in assay [4], 0%; in assay [5] it was 38%; in assay [6], 0%.

As to `COc1cc(Nc2nccc(N3CCC(NC(=O)c4cc5ccccc5s4)C3)n2)cc(OC)c1OC` (stereo not drawn) [GSK1379760], the “%Inh” value is 0% in assay [1]; 0% in assay [2]; 3% in assay [3]; 2% in assay [4]; 15% in assay [5]; 26% in assay [6].

`Nc1ncc(-c2ccc3nccc(-c4ccncc4)c3c2)cc1S(=O)(=O)N1CCOCC1` [GSK1627798]: the “%Inh” value in assay [1], in assay [2], in assay [3], in assay [4], in assay [5] and in assay [6] was 0% throughout.

For the molecule `CCn1c(-c2nonc2N)nc2c(C#CC(C)(C)O)ncc(OCCCCN)c21.O=C(O)C(F)(F)F.O=C(O)C(F)(F)F` [GSK507274], the “%Inh” value was found to be 36% in assay [1]; 0% in assay [2]; 0% in assay [3]; 0% in assay [4]; 27% in assay [5]; 0% in assay [6].

Turning to `COc1ccc(CNC(=O)NC2CCN(c3ccnc(Nc4ccc(F)cc4)n3)CC2)cc1` [GSK1379788], the “%Inh” value in assay [1] was determined as 0%; in assay [2], 4%; in assay [3], 19%; in assay [4] it was 0%; in assay [5], 29%; in assay [6], 0%.

Take `COc1cc(Nc2nccc(-c3c(-c4cccc(NC(=O)c5c(F)cccc5F)c4)nn4ncccc34)n2)cc(OC)c1OC` [GSK327238]: the “%Inh” value in assay [1] was 97.2%; in assay [2], 0%; in assay [3], 99.9%; in assay [4] it was 100%; in assay [5] it was 52%; in assay [6], 21%.

On to `COc1ccc(Nc2nccc(NCCNC(=O)c3cc4ccccc4s3)n2)cc1` [GSK1379896], for which the “%Inh” value came out at 0% in assay [1]; 0% in assay [2]; 13% in assay [3]; 0% in assay [4]; 11% in assay [5]; 5% in assay [6].

Regarding `CCn1c(-c2nonc2N)nc2c(C#CC(C)(C)O)nc(OC[C@H](N)c3ccccc3)cc21` [GSK943949], the “%Inh” value in assay [1] is listed as 0%; in assay [2] it was 0%; in assay [3] it was 0%; in assay [4] it was 0%; in assay [5], 0%; in assay [6], 34%.

As for `CN(c1ccc(NC(=O)Nc2cc(C(F)(F)F)ccc2F)cc1)c1ccnc(Nc2ccc(S(N)(=O)=O)cc2)n1` [GW809893], the “%Inh” value in assay [1] was determined as 94.8%; in assay [2] it was 27%; in assay [3], 9%; in assay [4] it was 88%; in assay [5] it was 91.7%; in assay [6] it was 85%.

Consider `COC(=O)Nc1nc2ccc(Oc3ccc(NC(=O)Nc4cc(C(F)(F)F)ccc4F)cc3)cc2n1C.Cl` [GW692089], for which the “%Inh” value in assay [1] was 87%; in assay [2], 0%; in assay [3], 57%; in assay [4], 16%; in assay [5], 0%; in assay [6] it was 44%.

Turning to `CCCCc1nn2ncccc2c1-c1ccnc(Nc2ccc(N3CCN(C)CC3)cc2)n1` [GW684941], the “%Inh” value is on record as 51% in assay [1]; 0% in assay [2]; 94.2% in assay [3]; 43% in assay [4]; 21% in assay [5]; 0% in assay [6].

For `Cc1ccc(S(=O)(=O)Nc2ccc(Nc3nccc(Nc4cccc5[nH]ncc45)n3)cc2)cc1` [GSK581271], the “%Inh” value is reported as 13% in assay [1]; 0% in assay [2]; 0% in assay [3]; 0% in assay [4]; 46% in assay [5]; 0% in assay [6].

Take `COc1cccc(NC(=O)NC2CCN(c3ccnc(Nc4cc(OC)c(OC)c(OC)c4)n3)C2)c1` (stereo not drawn) [GSK1379763]: the “%Inh” value came out at 0% in assay [1]; 0% in assay [2]; 24% in assay [3]; 0% in assay [4]; 8% in assay [5]; 4% in assay [6].

On to `C[C@@H](Oc1cc(-n2cnc3cc(-c4ccnc(NCCS(C)(=O)=O)c4)ccc32)sc1C(N)=O)c1ccccc1Cl` [GSK907232], for which the “%Inh” value in assay [1] came out at 27%; in assay [2], 0%; in assay [3], 0%; in assay [4], 14%; in assay [5], 29%; in assay [6], 0%.

With `O=C(Nc1n[nH]c2nc(-c3ccc(O)cc3)ccc12)C1CC1` [SB-710363], the “%Inh” value is 23% in assay [1]; 0% in assay [2]; 0% in assay [3]; 11% in assay [4]; 0% in assay [5]; 20% in assay [6].

With `c1ccc(-c2cnc3nccnn23)cc1` [AH20685], the “%Inh” value in assay [1] is recorded as 0%; in assay [2], 0%; in assay [3], 0%; in assay [4], 0%; in assay [5], 20%; in assay [6] it was 0%.

For `Cl.c1ccc(-c2ccc3c(Nc4ccc5[nH]ncc5c4)ccnc3c2)nc1` [GW440137], the “%Inh” value in assay [1] worked out at 71%; in assay [2], 24%; in assay [3], 8%; in assay [4] it was 0%; in assay [5], 38%; in assay [6], 14%.

For `O=C(Nc1cccc(-c2nn3ccccc3c2-c2ccnc(Nc3cccc(F)c3)n2)c1)c1c(F)ccc(F)c1Cl` [GSK357952], the “%Inh” value in assay [1] was 85%; in assay [2] it was 0%; in assay [3], 0%; in assay [4], 26%; in assay [5], 36%; in assay [6], 0%.

Turning to `Nc1ncnc2c1nc(-c1ccccc1)n2-c1ccccc1` [SKF-97293], the “%Inh” value in assay [1] was 16%; in assay [2], 12%; in assay [3], 12%; in assay [4] it was 4%; in assay [5] it was 0%; in assay [6], 26%.

As to `CN1CCN(CCCNc2nccc(-c3c(-c4ccc(F)cc4)nn4cc(C(F)(F)F)ccc34)n2)CC1` [GW621581], the “%Inh” value is given as 17% in assay [1]; 0% in assay [2]; 99.8% in assay [3]; 39% in assay [4]; 12% in assay [5]; 18% in assay [6].

With `Cn1cc(-c2ccc3c(c2)CCN3C(=O)Cc2cccc(F)c2)c2c(N)ncnc21` [GSK2603358], the “%Inh” value stood at 0% in assay [1]; 55% in assay [2]; 0% in assay [3]; 0% in assay [4]; 52% in assay [5]; 19% in assay [6].

Take `Cn1cc(-c2ccc3c(c2)CCN3C(=O)Cc2cccc(Cl)c2)c2c(N)ncnc21` [GSK2606590]: the “%Inh” value in assay [1] was 0%; in assay [2], 0%; in assay [3], 0%; in assay [4] it was 0%; in assay [5], 57%; in assay [6], 29%.

For `Cl.Cl.NCC(C(=O)Nc1cc(Br)c(-c2ccnc3[nH]ccc23)s1)c1ccccc1` (stereo not drawn) [GSK1269851], the “%Inh” value in assay [1] came to 0%; in assay [2], 0%; in assay [3] it was 0%; in assay [4] it was 40%; in assay [5] it was 17%; in assay [6], 0%.

With `Nc1n[nH]c2cnc(-c3ccccc3)cc12` [SB-642124], the “%Inh” value in assay [1] came out at 16%; in assay [2], 0%; in assay [3], 0%; in assay [4] it was 0%; in assay [5], 28%; in assay [6], 0%.
